# Assay results published in PubChem BioAssay AID631 (The Scripps Research Institute Molecular Screening Center, 2007).
# In all, about 200,000 compounds went through this assay and about 810 (0.41%) were called active. The entries come from a sample that favours actives as a whole. Values without a mark were called inactive. No stated cut-off is given here; in the data, active means activation above about 19%; inactive means the rest.
# Target: Peroxisome proliferator-activated receptor gamma (Homo sapiens) (UniProt P37231)
# Sequence (P37231 whole entry, looked up): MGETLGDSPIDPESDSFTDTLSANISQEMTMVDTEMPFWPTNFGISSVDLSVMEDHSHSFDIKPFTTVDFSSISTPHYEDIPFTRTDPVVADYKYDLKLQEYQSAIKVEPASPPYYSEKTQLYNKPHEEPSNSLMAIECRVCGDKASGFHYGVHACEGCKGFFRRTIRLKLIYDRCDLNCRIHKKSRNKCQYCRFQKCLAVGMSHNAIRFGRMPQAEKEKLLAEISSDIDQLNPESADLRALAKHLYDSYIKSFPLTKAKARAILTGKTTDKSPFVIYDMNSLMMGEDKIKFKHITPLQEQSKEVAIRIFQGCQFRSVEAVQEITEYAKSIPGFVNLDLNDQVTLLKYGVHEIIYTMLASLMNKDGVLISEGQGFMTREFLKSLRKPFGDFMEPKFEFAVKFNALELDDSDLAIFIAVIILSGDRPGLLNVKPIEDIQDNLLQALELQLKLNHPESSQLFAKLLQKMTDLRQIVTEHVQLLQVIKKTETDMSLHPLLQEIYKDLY
# Experiment: PPARgamma agonists recruiting SRC-1 coactivator, primary screen, biochemical (AID 631);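 further: 0% = DMSO and 100% = reference agonist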
# Conditions: PPARgamma-SRC-1 coactivator recruitment biochemical assay; at 8 µM; stronger effect = higher value
row,Structure (SMILES),activation
1,COc1cccc(-c2nc3ccc(N4CCN(C)CC4)cc3[nH]2)c1,3.8%
2,CC(=O)NC(=O)NC(C)Cc1ccccc1 (stereo not given),6.2%
3,OCC#CC[N+]1(CC#Cc2ccccc2)CCCC1,4.2%
4,CSC1=NP(=S)(SC)N(C)c2nc3n(c21)CCC3 (stereo not given),65.3% (active)
5,Cc1ccc2c(c1)C1CN(C)CCC1N2C(=O)Cn1nnc(-c2ccccc2F)n1 (stereo not given),3.5%
